SIRT5 inh = blocks human SIRT5 desuccinylation of peptide. Q9NXA8. Purified SirT5, succinyl-peptide AMC, trypsin-coupled fluorescence. inhibition, % at 15 µM. 330,000 compounds, 1.1% hits. AID 652115; in the data active means inhibition above about 15%
Target sequence (Q9NXA8 whole entry, looked up): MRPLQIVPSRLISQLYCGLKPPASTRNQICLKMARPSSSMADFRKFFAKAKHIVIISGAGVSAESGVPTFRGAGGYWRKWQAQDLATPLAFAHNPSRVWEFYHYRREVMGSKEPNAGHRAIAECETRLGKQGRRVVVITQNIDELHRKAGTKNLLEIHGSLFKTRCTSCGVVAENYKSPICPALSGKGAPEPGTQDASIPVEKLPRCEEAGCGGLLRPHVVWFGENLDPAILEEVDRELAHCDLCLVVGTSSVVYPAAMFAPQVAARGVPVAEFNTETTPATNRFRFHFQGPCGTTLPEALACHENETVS
FGF22 binding = shifts melting point of recombinant human FGF22; Q9HCT0; recombinant FGF22 thermal shift, SYPRO orange fluorescence; percent of sucrose octasulfate shift, DMSO zero; activity (Tm shift, normalised), % at 9.99 µM; 340,000 compounds, 1.5% hits;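 active means mean Tm shift, scaled 0 neutral to 100 positive control, at about 1.3% or above, every replicate too, limit read from the data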
Target sequence (Q9HCT0 whole entry, looked up): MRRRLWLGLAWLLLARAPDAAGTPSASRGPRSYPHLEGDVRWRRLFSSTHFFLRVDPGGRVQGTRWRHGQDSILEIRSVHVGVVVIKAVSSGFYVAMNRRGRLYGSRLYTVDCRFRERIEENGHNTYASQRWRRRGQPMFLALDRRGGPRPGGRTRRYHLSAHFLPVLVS
Casp6 inh = inhibitors of human caspase-6. purified caspase-6, Z-VEID-R110 cleavage fluorescence. 350,000 compounds, 0.53% hits. AID 686996. inhibition, % at 12.5 µM. P55212;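 active means mean inhibition across replicates at least about 35%, with every replicate also reaching that limit, limit read from the data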;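 further: 0% = median of neutral control wells and 100% = no fluorescence left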
ERAP1 inh = blocks human ERAP1 aminopeptidase activity. 340,000 compounds, 0.15% hits. inhibition, % at 10.7 µM. recombinant ERAP1, Leu-AMC fluorescence, 60 min;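 active means mean replicate inhibition of at least 30%, or all replicates individually reaching that 30% level; inactive means mean below 30% and not every replicate reaching it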;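 further: 0% = neutral control wells and 100% = L-leucinethiol positive control wells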
Numbers without * were called inactive; . = not tested or not shown. An excerpt weighted towards active compounds, which were near 3.1% of everything screened.

SMILES	SIRT5 inh	FGF22 binding	Casp6 inh	ERAP1 inh
Cc1noc(C)c1NC(=O)Nc1cccc2c1O[C@@H](CN(C)Cc1ccc(Oc3ccccc3)cc1)[C@@H](C)CN([C@H](C)CO)C2=O	37*	0	-1	-1
C[C@@H]1CCCCO[C@@H](CN(C)Cc2ccc(Cl)c(Cl)c2)[C@H](C)CN([C@H](C)CO)C(=O)c2cc(N(C)C)ccc2O1	-2	-1	0	0
CC(C)C#Cc1ccc2c(c1)O[C@@H](CN(C)C(=O)c1ccncc1)[C@@H](C)CN([C@@H](C)CO)S2(=O)=O	0	0	-2	0
O=C(CN1CCCC1)Nc1ccc(F)cc1	-1	43*	0	4
COCC(=O)N1CC2(CN(Cc3ccc(OC)cc3)C2)c2c([nH]c3cc(OC)ccc23)[C@H]1CO	-1	0	3	-4
COc1ccc(-n2sc3ccccc3c2=O)cc1	-8	0	2	75*
CCOCCCN1CN(Cc2ccco2)CNC1=S	-4	43*	-5	2
COC(=O)c1sc2ccccc2c1N	.	0	0	.
CN(c1ccccc1)c1ccc(/C=C(/CCC(=O)O)c2nc3ccccc3s2)cc1[N+](=O)[O-]	18*	0	25	0
COc1cc(C(=O)Nc2ccc3c(c2)Cc2ccccc2-3)cc(OC)c1OC	0	43*	-2	-8
CCCn1nc2cc(C(=O)NCc3ccc(OC(F)(F)F)cc3)ccc2c1OCC	-4	43*	2	6
C[C@@H](NC(=O)C[C@H]1CC[C@@H](NC(=O)CN2CCOCC2)[C@@H](CO)O1)c1ccccc1	17*	0	5	0
O=Cc1cscc1[B-](F)(F)F	0	0	66*	-1
COc1ccc2c(c1)[N+](C)(C)C(C)(C)C=C2C	1	43*	-4	45*
CCOc1cc(CNc2nn[nH]n2)ccc1OCC(=O)NC(C)(C)C	-3	44*	-4	-1
C[C@@H]1CCCCO[C@H](CN(C)S(=O)(=O)c2ccc(F)cc2)[C@H](C)CN([C@@H](C)CO)C(=O)c2cc(NC(=O)Nc3ccccc3)ccc2O1	.	0	.	.
C[C@@H]1CN([C@@H](C)CO)C(=O)c2cc(C#Cc3ccccc3F)cnc2O[C@H]1CN(C)C(=O)C1CCC1	-2	0	-2	1
COc1ccc(C#Cc2ccc3c(c2)[C@@H]2[C@@H](CCN2C(=O)C2CCC2)[C@H](CO)N3)cc1	17*	.	3	1
CC(=O)Nc1ccc(N2CCOCC2)c(Cl)c1	-5	0	-1	-7
N/C(=N\NC(=O)c1cccc(F)c1)c1cc2ccccc2oc1=O	-6	0	13	-3
C[C@H]1CN([C@@H](C)CO)C(=O)c2cc(-c3ccc(F)cc3)cnc2O[C@H]1CN(C)CC1CCCCC1	3	0	3	-15
COc1ccc(C)cc1S(=O)(=O)n1ccnc1C	112*	0	1	1
CCC(=O)Nc1ccc2c(c1)C(=O)N(C)C[C@H](OC)[C@@H](C)CN(Cc1ccccc1)[C@H](C)CO2	-3	0	.	.
COc1ccc(S(=O)(=O)Nc2ccc3c(c2)C(=O)N([C@@H](C)CO)C[C@@H](C)[C@H](CN(C)C(=O)Nc2cccc4ccccc24)OCCCC[C@H](C)O3)cc1	.	0	.	.
COc1ccccc1NC(=O)Nc1nc(CC(=O)Nc2ccc(OC)c(OC)c2)cs1	-2	1	-1	2
SMILES	SIRT5 inh	FGF22 binding	Casp6 inh	ERAP1 inh
CC1CN(C(=O)C(C)N2CCN(c3cccc(Cl)c3)CC2)CC(C)O1 (stereo not given)	4	0	-4	-4
CC(C)(C)Nc1nc(Cl)nc(NCCN2CCOCC2)n1	-7	0	0	2
COc1cc(/C=N/N2CCOCC2)ccc1OC(=O)c1ccco1	-3	43*	-1	2
CO[C@@H]1CN(C)C(=O)c2ccc(NS(C)(=O)=O)cc2OC[C@H](C)N(CC2CCOCC2)C[C@@H]1C	-1	0	1	1
C[C@H](CO)N1C[C@H](C)[C@H](CN(C)C(=O)CC2CC2)Oc2cc(C#CC(C)(C)O)ccc2S1(=O)=O	18*	0	-2	4
Cc1ccc(C)c(S(=O)(=O)Nc2ccccc2C(=O)Nc2ccc(S(=O)(=O)Nc3ncccn3)cc2)c1	19*	0	12	-6
COC(=O)c1ccc(COC(=O)c2ccc(CO)cc2)o1	0	44*	-1	-2
O=C(O)C[C@H]1C[C@@H]2c3cc(NC(=O)CC4CC4)ccc3O[C@@H]2[C@H](CO)O1	-1	0	-1	-1
CO[C@@H](CN(C)C(=O)c1ccccc1F)[C@@H](C)CN([C@@H](C)CO)S(=O)(=O)c1ccc(C)cc1	-3	0	-2	1
Cc1cccc(C(=O)Nc2ccc(O)c3c(=O)cc(-c4ccccc4Cl)oc23)c1	-3	45*	1	6
O=C(Nc1cc(F)ccc1F)N1CC(=O)N2[C@H](CO)[C@@H](c3ccc(C#CC4CCCCC4)cc3)[C@H]2C1	10	0	-2	0
COc1ccc(CN(C)C[C@H]2Oc3ccc(NS(=O)(=O)c4ccc(C)cc4)cc3C(=O)N([C@H](C)CO)C[C@@H]2C)cc1	3	0	0	-14
NS(=O)(=O)c1ccc(CCNC(=O)c2cc(-c3ccco3)nc3ccccc23)cc1	-15	6.2*	0	-4
COc1cc2c(cc1OC)C(c1cccc(Br)c1)NC(=O)C2 (stereo not given)	-1	0	5	0
COc1ccc(CNC(=O)C(c2ccncc2)N(C(=O)Cc2cccs2)c2cccc(C)c2)cc1 (stereo not given)	-2	0	1	-1
C[C@@H]1CN([C@@H](C)CO)C(=O)c2cc(NS(=O)(=O)c3ccc(Cl)cc3)ccc2O[C@@H]1CN(C)C	4	0	4	-7
Cc1cc(C(=O)Nc2cccc3c2O[C@H](CN(C)Cc2ccc(Oc4ccccc4)cc2)[C@H](C)CN([C@@H](C)CO)C3=O)n(C)n1	3	.	-2	-2
Cc1ccc(S(=O)(=O)N(C)C[C@@H]2OCCCC[C@H](C)Oc3ccc(NS(=O)(=O)c4ccc(Cl)cc4)cc3C(=O)N([C@H](C)CO)C[C@@H]2C)cc1	19*	0	-2	-1
Nc1ccccc1-c1ccccc1N	2	44*	1	-1
O=C1CN(Cc2ccccc2)C[C@@H]2[C@H](c3ccc(-c4ccccc4)cc3)[C@H](CO)N12	22*	.	.	.
CCCN1C[C@H](C)[C@@H](OC)CN(C)C(=O)c2cc(NS(=O)(=O)c3ccccc3)ccc2OC[C@H]1C	31*	0	.	.
Nc1cc(=O)[nH]n1C1CCCC1	8	0	-1	0
COC(=O)C1=CN(Cc2ccc(OC)c(OC)c2)C=C(C(=O)OC)C1c1ccc(O)cc1	-15	0	2	-83
C[C@H](CO)N1C[C@H](C)[C@@H](CN(C)Cc2ccc(Oc3ccccc3)cc2)Oc2c(NC(=O)c3ccc(-c4nccs4)cc3)cccc2C1=O	16*	0	-2	-6
C[C@@H]1CN([C@H](C)CO)C(=O)c2cc(NC(=O)Nc3ccc(C(F)(F)F)cc3)ccc2O[C@@H](C)CCCCO[C@H]1CN(C)C(=O)Nc1ccc(F)cc1	0	1.4*	0	-4

Compound activity from PubChem BioAssay.
